We go through seven compounds from PubChem BioAssay (NCATS).

Assay [1] can be described thus: Cell Viability - HUV-EC-C (AID 542).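 Further: cells exposed to compound for 40 hours; on the % scale 0 is the no-effect control and ±100 the full control effect; nearly all actives have a fitted effect of over 35% in size.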 Put shortly: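 Concentration-dependent ATP loss in HUV-EC-C cells is the measure. Exposure lasts 40 hr at 37 °C; luminescence follows CellTiter-Glo addition, and Hill fits give AC50.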
Assay [2] can be described thus: Cell Viability - SH-SY5Y (AID 544).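 Further: cells exposed to compound for 40 hours; 0% = DMSO alone and -100% = 100 µM tamoxifen; nearly all actives have a fitted effect of over 55% in size.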 The settings on record: SH-SY5Y neuroblastoma cell viability; viability change, negative = cytotoxic: at 92.2 µM (top of the series). Put shortly:
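Quantitative HTS in SH-SY5Y neuroblastoma cells, 40 hr treatment at 37 °C, ATP content by luciferase luminescence; AC50 from Hill fits.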

The nature of assay [3]: Cell Viability - Renal Proximal Tubule (AID 545).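 Further: cells exposed to compound for 40 hours; 0% = DMSO only and -100% = 100 µM tamoxifen; nearly all actives have a fitted effect of over 40% in size.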 Put shortly:
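Primary rat renal proximal tubule cells (1000/well) were treated with compounds for 40 hr at 37 °C in complete medium. Intracellular ATP was measured by CellTiter-Glo luminescence, and AC50 values came from Hill-equation fits of concentration-response data.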

A short description of assay [4]: Cell Viability - LYMP2-011 (AID 969).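 Further: cells exposed to compound for 24 hours; 0% = DMSO only and full inhibition = 92 µM tetraoctylammonium bromide; nearly all actives have a fitted effect of over 60% in size.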 Put shortly:
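Cells seeded at 2500 per well rest 5 hr before compound addition, then incubate 24 hr at 37 C. CellTiter-Glo reagent is added for 30 min at room temperature before luminescence detection.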

Assay [5] in a line: Cell Viability - LYMP2-002 (AID 977).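 Further: plate controls were DMSO only for no effect and 92 µM tetraoctylammonium bromide for full effect.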 Put shortly: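 In this qHTS viability screen, 2500 human lymphoblastoid cells per well receive compound for 24 hr at 37 C, and luciferase-based ATP luminescence gives the viability signal. Tetraoctylammonium bromide serves as positive control.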
Assay [6] in a line: Cell Viability - LYMP2-010 (AID 981).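 Further: cells exposed to compound for 24 hours at 37 °C; on the % scale 0 is the no-effect control and ±100 the full control effect; nearly all actives have a fitted effect of over 55% in size.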 Put shortly: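 This 24 hr viability screen uses LYMP2-010 lymphoblastoid cells, quantifies ATP via luciferase luminescence, and derives AC50 from Hill fits of qHTS concentration-response data.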
The nature of assay [7]: Cell Viability - LYMP2-012 (AID 982).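 Further: cellular ATP by luciferase luminescence where a drop means cytotoxicity; cells exposed to compound for one day before reading; 0% = DMSO only and full loss = 92 µM tetraoctylammonium bromide; nearly all actives have a fitted effect of over 55% in size.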
Assay [8] deals with Peroxisome proliferator-activated receptor delta (Homo sapiens) (UniProt Q03181). As to the kind of experiment: qHTS assay for small molecule agonists of peroxisome proliferator-activated receptor delta signaling (AID 588534; calls by dose curve;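 further: 0% = DMSO basal wells and 100% = positive control agonist at 10 µM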). Put shortly: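 EC50 and efficacy values derive from Hill fits of a concentration series in a beta-lactamase reporter cell assay. Exposure is 18 hrs at 37 C, with CCF4 fluorescence as the readout.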
Sequence of Peroxisome proliferator-activated receptor delta (Homo sapiens) (Q03181 whole entry, looked up): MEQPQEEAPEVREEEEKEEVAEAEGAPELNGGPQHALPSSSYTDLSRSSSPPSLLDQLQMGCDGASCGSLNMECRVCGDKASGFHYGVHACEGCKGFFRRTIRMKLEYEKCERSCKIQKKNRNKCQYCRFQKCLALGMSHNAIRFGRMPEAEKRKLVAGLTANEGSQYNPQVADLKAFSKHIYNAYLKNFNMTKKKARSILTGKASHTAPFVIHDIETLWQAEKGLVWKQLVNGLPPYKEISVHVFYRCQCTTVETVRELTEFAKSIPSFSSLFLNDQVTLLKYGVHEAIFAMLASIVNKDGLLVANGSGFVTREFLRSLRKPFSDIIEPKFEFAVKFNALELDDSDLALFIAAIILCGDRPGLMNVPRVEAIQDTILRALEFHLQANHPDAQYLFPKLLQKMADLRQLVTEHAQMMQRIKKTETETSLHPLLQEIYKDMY

Assay [9] has as its target Retinoic acid receptor RXR-alpha (Homo sapiens) (UniProt P19793). As to the kind of experiment: qHTS assay for small molecule agonists of retinoid X receptor alpha signaling (AID 588544; calls by dose curve;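 further: 0% = DMSO basal wells and 100% = reference agonist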). A general note: In qHTS, concentration-response curves come from the screen itself.
The target of assay [10] is Thyroid hormone receptor beta (Homo sapiens) (UniProt P10828). The assay is described as follows: qHTS assay for small molecule agonists of thyroid hormone receptor beta signaling (AID 588545; calls by dose curve). Put shortly:
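Cells (2500/well) were seeded, incubated 4 hrs at 37 C, dosed with a compound series, incubated 18 hrs, loaded with CCF4 dye for 2 hrs at RT, then read for fluorescence. Data were scaled between DMSO (0%) and 10 nM T3 (100%).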

Assay [11] in a line: qHTS assay for small molecule disruptors of the mitochondrial membrane potential - 1 hr assay (AID 651754; calls by dose curve; further: nearly all actives have a fitted effect of over 35% in size; further: potency means the concentration at half of the fitted maximal effect). Put shortly:
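In this qHTS format, a 1 hr compound treatment of HepG2 cells precedes Mito-MPS staining, and membrane potential is judged from aggregate (red) against monomer (green) fluorescence intensity.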

The nature of assay [12]: qHTS assay for environmental chemicals that activate the Aryl hydrocarbon Receptor (AhR) signaling pathway (AID 651777). Further: % of control where 0% means no effect; nearly all actives have a fitted effect of over 15% in size. The settings on record: 1A2-DRE human hepatoma cells, luciferase, 24 h; activation: active compounds read high. Put shortly: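 Quantitative HTS in stably transfected human liver-derived cells whose luciferase gene sits downstream of the CYP1A2 promoter and dioxin response element. After 24 hr exposure at 37 C, One-Glo luminescence was measured.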

Assay [13] can be described thus: qHTS assay for small molecule agonists of the antioxidant response element (ARE) signaling pathway measured by Nrf2-dependant transcriptional activity (AID 720636; active means well fitted curve in the direction sought with a large enough effect in the repeat runs; an effect the other way counts as inactive or inconclusive; further: % of control where 0% means no effect). Put shortly:
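Quantitative HTS format in HepG2 cells stably expressing an ARE-luciferase reporter; 16 hr compound treatment at 37 C, luciferase signal detected with ONE-Glo.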

Assay [14] addresses Nuclear receptor subfamily 1 group I member 2 (Rattus norvegicus) (UniProt Q9R1A7). As to the kind of experiment: qHTS assay for small molecule activators of the rat pregnane X receptor (rPXR) signaling pathway (AID 651751; call rule not given here; further: 0% is about no effect). Particulars: rPXR reporter cells, luciferase (One-Glo), 24 h.
Assay [15] can be described thus: qHTS assay for small molecule activators of the human pregnane X receptor (PXR) signaling pathway (AID 720659; call rule not given here; further: 0% is about no effect).
Assay [16] can be described thus: Cell Viability - Mesenchymal (AID 546).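 Further: cells exposed to compound for 40 hours before reading; 0% = DMSO only and -100% = 100 µM tamoxifen.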 Put shortly:
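In this qHTS cytotoxicity format, glomerulus-derived human mesenchymal kidney cells received compound for 40 hr, then luciferase-based ATP quantitation. Concentration-response data were fitted with the Hill equation.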

Assay [17] in a line: Cell Viability - LYMP1-003 - Assay at 40 hr (AID 964). Further: on the % scale 0 is the no-effect control and ±100 the full control effect; nearly all actives have a fitted effect of over 60% in size. Put shortly: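 Acute toxicity is scored as a concentration-dependent loss of intracellular ATP in LYMP1-003 cells (2500/well, complete medium) after 40 hr at 37 C, measured by CellTiter-Glo luminescence; AC50 values derive from standard Hill modelling.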
The target of assay [18] is Retinoic acid receptor RXR-alpha (Homo sapiens) (UniProt P19793). The assay is described as follows: qHTS assay for small molecule antagonists of retinoid X receptor alpha signaling (AID 588546; active means well fitted inhibition curve with a large enough effect in the signal ratio, with a control signal flat, not every such curve was filed as active; the % refers to the signal ratio; further: on the % scale 0 is the no-effect control and ±100 the full control effect). The settings on record: HEK293T RXRa-UAS-bla, beta-lactamase ratio, antagonist mode. Put shortly: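 Beta-lactamase reporter inhibition, read as CCF4 fluorescence ratio (ex 405, em 460/530 nm) after 2 h at RT. HEK293T UAS-bla cells, 2500/well, were stimulated with 9-cis-RA at 500 or 100 nM final alongside test compound for 18 h at 37 C.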
Sequence of Retinoic acid receptor RXR-alpha (Homo sapiens) (P19793 whole entry, looked up): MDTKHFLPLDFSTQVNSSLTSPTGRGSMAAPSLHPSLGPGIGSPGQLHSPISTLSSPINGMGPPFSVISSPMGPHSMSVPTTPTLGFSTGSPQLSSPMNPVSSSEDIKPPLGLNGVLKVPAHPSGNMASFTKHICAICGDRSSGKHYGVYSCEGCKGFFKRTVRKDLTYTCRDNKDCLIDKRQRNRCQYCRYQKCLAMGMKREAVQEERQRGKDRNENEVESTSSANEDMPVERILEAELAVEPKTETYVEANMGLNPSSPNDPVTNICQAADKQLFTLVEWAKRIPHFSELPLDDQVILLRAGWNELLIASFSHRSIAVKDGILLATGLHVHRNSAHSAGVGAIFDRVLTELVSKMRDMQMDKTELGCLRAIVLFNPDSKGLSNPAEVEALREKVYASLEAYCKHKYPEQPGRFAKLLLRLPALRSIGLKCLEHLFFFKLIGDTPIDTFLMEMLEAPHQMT

The nature of assay [19]: qHTS assay for small molecule antagonists of the retinoid-related orphan receptor gamma (ROR-gamma) signaling pathway - cell viability counter screen (AID 720652; active means well fitted curve in the direction sought with a large enough effect in the repeat runs; an effect the other way counts as inactive or inconclusive;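 further: CHO reporter cells with doxycycline-induced ROR-gamma expression; compound exposure lasted 16 hr before ATP read; on the % scale 0 is the no-effect control and ±100 the full control effect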). Put shortly: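 ATP-based viability readout in the ROR-gamma reporter CHO cells after 16 hr compound exposure under doxycycline induction.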
Assay [20] has as its target Thyroid hormone receptor beta (Homo sapiens) (UniProt P10828). The assay is described as follows: qHTS assay for small molecule antagonists of thyroid hormone receptor beta signaling (AID 588547; active means well fitted inhibition curve with a large enough effect in the signal ratio, with a control signal flat, not every such curve was filed as active; the % refers to the signal ratio;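 further: cells stimulated with 0.4 nM T3 agonist during compound exposure; on the % scale 0 is the no-effect control and ±100 the full control effect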). Particulars: TR-UAS-bla HEK293, beta-lactamase ratio, antagonist mode, 18 h. Put shortly:
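TR-UAS-bla GripTite HEK293 cells in 2% charcoal/dextran FBS medium were preincubated 4 h at 37 C, given compound (0.59 nM to 92 uM) plus 0.4 nM T3 (final) for 18 h, then CCF4 for 2 h at RT; Hill fit gave IC50.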

Values joined by “and” are separate entries in the source; they are usually repeats but may differ in a detail not shown here. Equal entries are not always repeated. Values without a mark were called inactive. Results filed as inconclusive are left out. Active and inactive are the calls of the source. Unless noted, the call rests on the fitted dose curve; in most records, active means well fitted curve in the direction sought with a large enough effect; inconclusive means small, poorly fitted or top-dose-only effect, or another doubt; inactive means no such curve, though single readings can be large; an effect the other way counts as inactive or inconclusive.

Sequence of Thyroid hormone receptor beta (Homo sapiens) (P10828 whole entry, looked up): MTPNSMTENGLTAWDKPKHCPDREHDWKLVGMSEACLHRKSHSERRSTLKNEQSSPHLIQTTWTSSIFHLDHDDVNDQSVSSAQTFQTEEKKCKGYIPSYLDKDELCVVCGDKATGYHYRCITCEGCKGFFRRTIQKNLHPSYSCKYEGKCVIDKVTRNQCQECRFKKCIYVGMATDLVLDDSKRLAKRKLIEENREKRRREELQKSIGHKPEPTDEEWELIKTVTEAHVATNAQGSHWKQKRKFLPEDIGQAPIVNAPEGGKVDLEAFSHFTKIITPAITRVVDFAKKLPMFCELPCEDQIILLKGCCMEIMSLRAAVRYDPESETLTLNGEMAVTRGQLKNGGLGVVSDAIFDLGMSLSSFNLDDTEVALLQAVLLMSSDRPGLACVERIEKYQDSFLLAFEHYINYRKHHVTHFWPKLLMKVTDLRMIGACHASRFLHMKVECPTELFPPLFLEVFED
Sequence of Nuclear receptor subfamily 1 group I member 2 (Rattus norvegicus) (Q9R1A7 whole entry, looked up): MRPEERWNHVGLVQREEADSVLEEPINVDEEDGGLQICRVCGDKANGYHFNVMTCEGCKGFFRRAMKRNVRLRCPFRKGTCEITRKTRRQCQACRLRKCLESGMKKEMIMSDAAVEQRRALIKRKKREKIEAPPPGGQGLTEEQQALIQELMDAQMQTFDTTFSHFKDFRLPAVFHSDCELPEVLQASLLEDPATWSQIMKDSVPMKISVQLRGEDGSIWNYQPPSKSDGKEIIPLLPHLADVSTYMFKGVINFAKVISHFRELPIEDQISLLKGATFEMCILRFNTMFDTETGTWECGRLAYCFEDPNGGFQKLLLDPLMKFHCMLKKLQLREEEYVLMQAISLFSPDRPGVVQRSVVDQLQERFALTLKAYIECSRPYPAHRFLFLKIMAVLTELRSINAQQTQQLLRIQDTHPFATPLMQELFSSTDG

Take `CCCCCc1cc(O)cc(O)c1`: the Potency entry in [1], in assay [2], in assay [4], in [5], in assay [6] and in assay [7] was “inactive” throughout. For the same compound, the Potency result in assay [10] and in assay [13] was “inactive” throughout. The compound was classed as inactive in assay [3], in assay [8], in assay [9] and in assay [15]. Further, in assay [11], the Potency is 37.6 µM (active). Moreover, in [12], the activation is 9.87%. For the same compound, in assay [14], the max response was -1.86%.
As to `c1ccc2c(c1)CCNC2`, the Potency result in assay [1], in assay [2], in assay [16], in assay [17], in assay [4] and in assay [5] was “inactive” each time. Besides, the Potency entry in assay [6], in assay [11], in assay [13] and in assay [19] was “inactive” each time. Further, the result in assay [8], in assay [9] and in assay [15] was inactive. For the same compound, the values for the max response in assay [18] and in assay [14] were 19.2% and -0.393%, respectively. In assay [12], the activation is -1.3%.
Consider `C/C=C/CC#N`, for which the Potency entry in assay [1], in assay [2], in assay [16], in assay [17], in [4] and in assay [6] was “inactive” in each case. The Potency entry in assay [7], in assay [10], in [11] and in [19] was “inactive” each time. Moreover, the compound was classed as inactive in assay [3], in assay [8], in [9] and in [15]. The max response in assay [18] was 13.1%; in [14], -0.823%.
On to `C=CC#N`, for which the Potency result in [1], in assay [2], in assay [16], in [17], in assay [5] and in [6] was “inactive” in each case. The Potency result in assay [7], in [11] and in assay [19] was “inactive” in each case. For the same compound, the compound was called inactive in assay [3], in assay [9] and in assay [15]. Also, the max response was 19% in assay [18] and -2.96% in assay [14]. Further, the activity change % (negative = inhibition) in assay [20] is -5.45%. The activation in assay [12] is 2.03%.
For the compound `Clc1cccc(Cl)c1Cl`, the Potency entry in assay [2], in [17], in assay [4], in assay [5], in assay [7] and in assay [10] was “inactive” in each case. Also, the Potency result in assay [11], in [13] and in assay [19] was “inactive” in each case. In addition, the compound was called inactive in [3], in assay [8], in assay [9] and in assay [15]. For the same compound, the max response in assay [18] was 1.17% and -4.41%; in [14] it was -2.59% and 0.772%. Also, in [20], the activity change % (negative = inhibition) was -6.61% and -16.3%.
Consider `CC(C)(Cl)[N+](=O)[O-]`, for which the Potency result in assay [2], in assay [16], in assay [17], in assay [4], in assay [5] and in [6] was “inactive” throughout. The Potency entry in assay [7], in assay [10], in assay [11], in [13] and in [19] was “inactive” in each case. For the same compound, the result in assay [3], in [8], in assay [9] and in [15] was inactive. In addition, the figures for the max response in [18] and in [14] were 5.8% and 2.49%, respectively. Further, in assay [12], the activation is -0.364%.
For `CC(C)(C)c1ccccc1O`, the Potency result in assay [2], in assay [16], in assay [17], in [4], in assay [5] and in assay [6] was “inactive” in each case. Also, the Potency entry in assay [7], in assay [10], in assay [13] and in [19] was “inactive” each time. Also, the compound was classed as inactive in assay [3], in [8], in [9] and in [15]. Moreover, the max response in assay [18] is 2.54% and -7.07%; in assay [14] it was -1.16% and -0.87%. The activity change % (negative = inhibition) in [20] is 3.5% and 10.7%. In assay [12], the activation was 1.34% and -1.14%.
